Results taken from PubChem BioAssay (NCI).
Compounds without any hit were thinned out: in the full panel of roughly 79,000, 15% have a hit. Unmarked numbers belong to inactive results. Active and inactive are the calls of the source. Rule as the data show it: active = growth inhibition above about 70%; inactive = the rest. Where a SMILES comes first, the peptide text is derived from it. [ ]: non-standard residue; d: D form. The star is where a group is joined. Cbz = O=C(OCc1ccccc1)*; Dha = C=C(N)C(=O)O

Assay: NCI Yeast Anticancer Drug Screen. Data for the cln2 rad14 strain (AID 165);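 also: 0% = growth equal to vehicle treated cultures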
Conditions: S. cerevisiae cln2 rad14 strain, at 50.0 µM, stronger effect = higher value
Summary of the method: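 Yeast carrying cln2 and rad14 alterations (cell cycle control and DNA damage repair) were exposed to compounds. Growth inhibition was measured against vehicle-treated controls.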
Compound `c1ccc(COC(c2ccccc2)(c2ccccc2)c2ccccc2)cc1` has a growth inhibition of -8.55%.
`N#CC(c1ccccc1)C1CCN(Cc2ccccc2)CC1` (stereo not given) gave a growth inhibition of 47.8%.
For `O=c1n(CCO)nc2n1CCCN2`, the growth inhibition was -15.8%.
For `Cc1ccccc1C(=O)N1CCOCC1`, the growth inhibition was -13.4%.
For `CC1(C)CC(=O)C2(C)C(C1O)C2C1C2C(O)C(C)(C)CC(=O)C21C` (stereo not given), the growth inhibition was -6.75%.
For `O=C(O)CSCCOCCSCC(=O)O`, the growth inhibition was 12.1%.
`CCCCCSC` gave a growth inhibition of 10.1%.
`c1ccc(B2OB(c3ccccc3CN3CCCC3)OB(c3ccccc3CN3CCCC3)O2)c(CN2CCCC2)c1` gave a growth inhibition of 17.1%.
Compound `C=C(C)C1CC/C(C)=C/CC[C@]2(C)O[C@H]2CC/C(COC(C)=O)=C\[C@@H]1O` (stereo not given in full) has a growth inhibition of 3.65%.
`CCC(C)CCC(N)C(=O)O` (stereo not given) gave a growth inhibition of -0.1%.
Compound `c1cc2c3c(cccc3c1)-c1nc3ccccc3nc1-2` has a growth inhibition of 4.05%.
Work on `Cc1nc(N)nc(C)c1N=Nc1cc(Cl)cc(Cl)c1` yielded a growth inhibition of -32.9%.
For `CCCCCCCCCCCc1cc(=O)n(-c2cc(Cl)ccc2Cl)n1C`, the growth inhibition was 98.7% (active).
In the case of `CCCCCNC(=O)C(C)O` (stereo not given), the growth inhibition is reported as -30.5%.
`CC1C(c2ccccc2)=C(c2ccccc2)C(c2ccccc2)=C(c2ccccc2)C1c1ccccc1` (stereo not given) showed a growth inhibition of -5.55%.
Work on `O=S(Cc1ccccc1)CC(O)CO` (stereo not given) yielded a growth inhibition of -41.2%.
For `NC(=NC1CCCCC1)c1ccc(C(=O)OCC2CCCCC2)cc1`, the growth inhibition was 19.9%.
`CCCCC1(CCBr)C(=O)NC(=Nc2ccccc2)NC1=O` (stereo not given) gave a growth inhibition of -41.8%.
Compound `Cn1c(=O)c2nsnc2n(C)c1=O` has a growth inhibition of -25.3%.
`CC(=O)OC12c3ccccc3C(c3ccccc31)C1C(=O)N(c3ccccc3O)C(=O)C12` (stereo not given) showed a growth inhibition of 6.2%.
`O=C(O)C(Nc1ccc(Cc2ccc(NC(C(=O)O)c3ccccc3)cc2)cc1)c1ccccc1` (stereo not given) gave a growth inhibition of -4.5%.
`Cc1nc(-c2ccccc2)ncc1C(O)CN(C)C` (stereo not given) showed a growth inhibition of 2.35%.
In the case of `CNC(=O)c1ccccc1C(O)c1ccc(C)cc1` (stereo not given), the growth inhibition is reported as 23.4%.
Work on `CN(C)c1ccc(C2SCC(=O)N2NS(=O)(=O)c2cccc(C(=O)O)c2)cc1` (stereo not given) yielded a growth inhibition of 4.75%.
For `COc1cc(C(C)S(=O)(=O)O)ccc1O` (stereo not given), the growth inhibition was -12.6%.
`O=C1NCC/C1=C\c1ccccc1` gave a growth inhibition of -8.05%.
For `NC1=NC=NCN1c1ccc(N)cc1`, the growth inhibition was -54.4%.
In the case of `O=c1[nH]cnc2c1sc(=S)n2-c1ccccc1`, the growth inhibition is reported as 6.7%.
Compound `CC(C)CCC[C@@H](C)[C@H]1CC[C@H]2[C@@H]3CC[C@H]4CC5(C[C@]4(C)[C@H]3CC[C@]12C)Nc1ccccc1S5` (stereo not given in full) has a growth inhibition of 4.55%.
`Nc1nc(Sc2ccccn2)ccc1[N+](=O)[O-]` gave a growth inhibition of -27.1%.
Work on `O=C(O)/C=C(/C(=O)O)c1cccn1Cc1ccccc1` yielded a growth inhibition of 17.4%.
Work on `c1ccc(CN2CCCNCC2)cc1` yielded a growth inhibition of -11.8%.
With `C=C(NC(=O)CNC(=O)OCc1ccccc1)C(=O)O` (Cbz-Gly-[Dha]-OH) the growth inhibition was -9.85%.
Work on `OCCCCCCOc1ccc(-c2cc(-c3ccccn3)nc(-c3ccccn3)c2)cc1` yielded a growth inhibition of 64.9%.
For `Cc1ccccc1/C=N\N=C\c1ccco1`, the growth inhibition was -10.7%.
`O=C(CN1C(=O)c2ccccc2C1=O)C(O)CN1C(=O)c2ccccc2C1=O` (stereo not given) showed a growth inhibition of 27.9%.
`CC(NC(=O)OC(C)(C)C)C(=O)NC(Cc1ccccc1)C(=O)NCC(=O)ON=C1CCCC1` (stereo not given) showed a growth inhibition of 7.3%.
Compound `Cc1cc(=O)[nH]c(NN2C(Cl)C(=O)C2c2ccc(Cl)cc2)n1` (stereo not given) has a growth inhibition of -7.9%.
With `CCOc1cc(=O)cc2n(-c3cc(OCC)c(OC)c(OCC)c3)c3ccccc3nc1-2` the growth inhibition was 21.9%.
In the case of `Cc1ccc(C(=O)O)c(=O)[nH]1`, the growth inhibition is reported as 2.05%.

Assay: NCI Yeast Anticancer Drug Screen. Data for the bub3 strain (AID 167)
Conditions: S. cerevisiae bub3 mutant strain, at 50.0 µM, stronger effect = higher value
Summary of the method: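 Mutant yeast screening strain plus compound; vehicle-treated cultures serve as the 0% inhibition reference.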
With `c1ccc(COC(c2ccccc2)(c2ccccc2)c2ccccc2)cc1` the growth inhibition was -0.85%.
`N#CC(c1ccccc1)C1CCN(Cc2ccccc2)CC1` (stereo not given) showed a growth inhibition of 45.8%.
`O=c1n(CCO)nc2n1CCCN2` gave a growth inhibition of 7.5%.
Compound `Cc1ccccc1C(=O)N1CCOCC1` has a growth inhibition of 16.1%.
With `CC1(C)CC(=O)C2(C)C(C1O)C2C1C2C(O)C(C)(C)CC(=O)C21C` (stereo not given) the growth inhibition was 8.2%.
`O=C(O)CSCCOCCSCC(=O)O` gave a growth inhibition of -16.3%.
Compound `CCCCCSC` has a growth inhibition of 7.9%.
`c1ccc(B2OB(c3ccccc3CN3CCCC3)OB(c3ccccc3CN3CCCC3)O2)c(CN2CCCC2)c1` gave a growth inhibition of 0.75%.
Compound `C=C(C)C1CC/C(C)=C/CC[C@]2(C)O[C@H]2CC/C(COC(C)=O)=C\[C@@H]1O` (stereo not given in full) has a growth inhibition of -18.6%.
`CCC(C)CCC(N)C(=O)O` (stereo not given) showed a growth inhibition of 2%.
Compound `c1cc2c3c(cccc3c1)-c1nc3ccccc3nc1-2` has a growth inhibition of 0.2%.
In the case of `Cc1nc(N)nc(C)c1N=Nc1cc(Cl)cc(Cl)c1`, the growth inhibition is reported as 10.2%.
In the case of `CCCCCCCCCCCc1cc(=O)n(-c2cc(Cl)ccc2Cl)n1C`, the growth inhibition is reported as 99% (active).
With `CCCCCNC(=O)C(C)O` (stereo not given) the growth inhibition was -2.2%.
`CC1C(c2ccccc2)=C(c2ccccc2)C(c2ccccc2)=C(c2ccccc2)C1c1ccccc1` (stereo not given) gave a growth inhibition of -1.2%.
`O=S(Cc1ccccc1)CC(O)CO` (stereo not given) gave a growth inhibition of 10.3%.
`NC(=NC1CCCCC1)c1ccc(C(=O)OCC2CCCCC2)cc1` gave a growth inhibition of 21.8%.
Work on `CCCCC1(CCBr)C(=O)NC(=Nc2ccccc2)NC1=O` (stereo not given) yielded a growth inhibition of 2.95%.
For `Cn1c(=O)c2nsnc2n(C)c1=O`, the growth inhibition was -3.7%.
In the case of `CC(=O)OC12c3ccccc3C(c3ccccc31)C1C(=O)N(c3ccccc3O)C(=O)C12` (stereo not given), the growth inhibition is reported as -5.4%.
Compound `O=C(O)C(Nc1ccc(Cc2ccc(NC(C(=O)O)c3ccccc3)cc2)cc1)c1ccccc1` (stereo not given) has a growth inhibition of 37.7%.
Compound `Cc1nc(-c2ccccc2)ncc1C(O)CN(C)C` (stereo not given) has a growth inhibition of -30.4%.
Work on `CNC(=O)c1ccccc1C(O)c1ccc(C)cc1` (stereo not given) yielded a growth inhibition of 37.6%.
`CN(C)c1ccc(C2SCC(=O)N2NS(=O)(=O)c2cccc(C(=O)O)c2)cc1` (stereo not given) showed a growth inhibition of -24.6%.
In the case of `COc1cc(C(C)S(=O)(=O)O)ccc1O` (stereo not given), the growth inhibition is reported as 4.9%.
With `O=C1NCC/C1=C\c1ccccc1` the growth inhibition was -6.65%.
Compound `NC1=NC=NCN1c1ccc(N)cc1` has a growth inhibition of -3.6%.
Compound `O=c1[nH]cnc2c1sc(=S)n2-c1ccccc1` has a growth inhibition of -12.3%.
Compound `CC(C)CCC[C@@H](C)[C@H]1CC[C@H]2[C@@H]3CC[C@H]4CC5(C[C@]4(C)[C@H]3CC[C@]12C)Nc1ccccc1S5` (stereo not given in full) has a growth inhibition of -25.9%.
With `Nc1nc(Sc2ccccn2)ccc1[N+](=O)[O-]` the growth inhibition was -12.1%.
In the case of `O=C(O)/C=C(/C(=O)O)c1cccn1Cc1ccccc1`, the growth inhibition is reported as 13.4%.
With `c1ccc(CN2CCCNCC2)cc1` the growth inhibition was 4.7%.
Compound `C=C(NC(=O)CNC(=O)OCc1ccccc1)C(=O)O` (Cbz-Gly-[Dha]-OH) has a growth inhibition of 15.7%.
For `OCCCCCCOc1ccc(-c2cc(-c3ccccn3)nc(-c3ccccn3)c2)cc1`, the growth inhibition was 70.5% (active).
Work on `Cc1ccccc1/C=N\N=C\c1ccco1` yielded a growth inhibition of 18.1%.
In the case of `O=C(CN1C(=O)c2ccccc2C1=O)C(O)CN1C(=O)c2ccccc2C1=O` (stereo not given), the growth inhibition is reported as 11.4%.
`CC(NC(=O)OC(C)(C)C)C(=O)NC(Cc1ccccc1)C(=O)NCC(=O)ON=C1CCCC1` (stereo not given) showed a growth inhibition of 1.9%.
With `Cc1cc(=O)[nH]c(NN2C(Cl)C(=O)C2c2ccc(Cl)cc2)n1` (stereo not given) the growth inhibition was 8%.
Compound `CCOc1cc(=O)cc2n(-c3cc(OCC)c(OC)c(OCC)c3)c3ccccc3nc1-2` has a growth inhibition of -1.4%.
For `Cc1ccc(C(=O)O)c(=O)[nH]1`, the growth inhibition was 7.3%.
